Records with an inconclusive call do not appear. The list shows a part of the results. The source made the active and inactive calls. Unless noted, calls come from the whole dose curve; as a rule, active = well fitted curve in the direction sought with a large enough effect; inconclusive = small, poorly fitted or top-dose-only effect, or another doubt; inactive = no such curve, though single readings can be large; an effect the other way counts as inactive or inconclusive.
Tests used:
[1] = AP1 Signaling Pathway (AID 357; active = well fitted curve in either direction with a large enough effect, not every such curve was filed as active;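 note: ME-180 reporter cells stimulated with EGF at its EC50 level; % is set by controls: 0 for no effect and ±100 for the full control effect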); details: ME-180 (cervical carcinoma) AP-1-bla reporter, EGF-induced, beta-lactamase ratio, 5 h; at 7.69 µM (top of the series) unless noted
How it was run: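 First, ME-180 AP-1-bla cells were cultured overnight at 37 °C in low-serum Opti-MEM. Next, titrated compounds with EC50 EGF were incubated 5 hours. Finally, CCF4 was added for 2.5 hours and the 460/530 nm ratio recorded.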

[2] = NFAT Signaling Pathway (AID 444; active = well fitted curve in either direction with a large enough effect, not every such curve was filed as active;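 note: carbachol stimulus at about its EC50 of 1 µM final; % is set by controls: 0 for no effect and ±100 for the full control effect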); details: Jurkat NFAT-bla M1, carbachol, beta-lactamase ratio, 5 h; at 7.69 µM (top of the series) unless noted
How it was run: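 Jurkat cells carrying an NFAT-driven β-lactamase reporter and co-transfected muscarinic M1 receptor were treated with compound plus carbachol (1 uM final, an EC50 level) for 5 h at 37 °C. CCF4 loading followed for 1 h at RT; 460/530 nm ratio gave %activity.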

[3] = Stat Signaling Pathway (AID 446; active = well fitted curve in either direction with a large enough effect, not every such curve was filed as active;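 note: ME-180 cervical cancer cells given 40 pM IL-6 alongside compound; SIE-controlled beta-lactamase reporter measured as 460/530 nm FRET emission ratio; % is set by controls: 0 for no effect and ±100 for the full control effect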)
How it was run: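 FRET read-out (405 nm excitation, 460/530 nm emission) of a beta-lactamase reporter under a STAT-inducible element in ME-180 cervical carcinoma cells. Cells with compound receive 40 pM IL-6 for 5 h. Values are normalised to AC90 stimulation and AC90 JAK-inhibitor controls.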

[4] = biological target: Glucocorticoid receptor (Homo sapiens) (UniProt P04150); assay: GR-GFP Redistribution (AID 450;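 active = compounds whose dose series gives a full or clear partial fitted curve of increased nuclear translocation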; note: potency is the fitted concentration of half-maximal effect); details: U2OS GR-GFP nuclear translocation, laser cytometry, 2 h
[5] = biological target: Rap guanine nucleotide exchange factor 3 (Homo sapiens) (UniProt O95398); assay: Confirmatory qHTS for antagonist of cAMP-regulated guanine nucleotide exchange factor 3 (EPAC1) (AID 1645880); details: EPAC1 Rap1B-BODIPY-GDP exchange, fluorescence; activity, negative = inhibition: at 115 µM (top of the series); note: nearly all actives have a fitted effect of over 55% in size; note: potency is the fitted concentration of half-maximal effect;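 for activity, negative = inhibition: plate controls were DMSO only for no effect and full effect of the ATA control for full effect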
How it was run: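 Released BODIPY-GDP fluoresces less than Rap1-bound BODIPY-GDP; the signal is followed at 480/540 nm at 5-min intervals over 30 min, after 5 min at room temperature. Reactions contain 100 nM EPAC1, 250 nM RAP1B-BODIPY-GDP and 50 uM GDP; results are normalized to ATA and DMSO.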

[6] = biological target: Rap guanine nucleotide exchange factor 3 (Homo sapiens) (UniProt O95398); assay: Confirmatory qHTS for agonist of cAMP-regulated guanine nucleotide exchange factor 3 (EPAC1) (AID 1645881); note: nearly all actives have a fitted effect of over 75% in size; note: potency is the fitted concentration of half-maximal effect;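 for activation: EPAC1 catalysed release of BODIPY-GDP from Rap1B seen as fluorescence loss; 100% = effect of cAMP agonist control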
[7] = biological target: Rap guanine nucleotide exchange factor 4 (Homo sapiens) (UniProt Q8WZA2); assay: Confirmatory qHTS for agonist of cAMP-regulated guanine nucleotide exchange factor 4 (EPAC2) (AID 1645884);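 note: nucleotide exchange releases bodipy-GDP from Rap1 and this lowers its fluorescence; nearly all actives have a fitted effect of over 65% in size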; note: potency is the fitted concentration of half-maximal effect
[8] = biological target: Rap guanine nucleotide exchange factor 4 (Homo sapiens) (UniProt Q8WZA2); assay: Confirmatory qHTS for antagonist of cAMP-regulated guanine nucleotide exchange factor 4 (EPAC2) (AID 1645885); note: nearly all actives have a fitted effect of over 25% in size; note: potency is the fitted concentration of half-maximal effect
[9] = biological target: Rap guanine nucleotide exchange factor 3 (Homo sapiens) (UniProt O95398); assay: Counterscreen qHTS for antagonist of cAMP-regulated guanine nucleotide exchange factor 3 (EPAC1) (AID 1645888); note: % of control where 0% means no effect
How it was run: (§1)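 Measured: fluorescence of BODIPY-GDP bound to Rap1B, which falls as exchange proceeds. Conditions include 50 uM competing GDP, 5 and 30 min reads, and a later cAMP challenge for antagonist detection.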

[10] = biological target: Tumor susceptibility gene 101 protein (Homo sapiens) (UniProt Q99816); assay: qHTS Assay for Iinhibitors of HIV-1 Budding by Blocking the Interaction of PTAP/TSG101: Hit Validation (AID 651600); note: nearly all actives have a fitted effect of over 70% in size; note: potency is the fitted concentration of half-maximal effect
How it was run: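 Compounds are added to the Tsg101 binding domain (10 uM final) in pH 7.5 HEPES buffer. FITC-PTAP peptide follows at 50 nM final. After 20 min at r.t., polarized FITC emission is measured.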

[11] = biological target: Rap guanine nucleotide exchange factor 3 (Homo sapiens) (UniProt O95398); assay: Counterscreen qHTS for agonist of cAMP-regulated guanine nucleotide exchange factor 3 (EPAC1) (AID 1645889); note: nearly all actives have a fitted effect of over 40% in size; note: potency is the fitted concentration of half-maximal effect; for activation: % of control where 0% means no effect
How it was run: as §1

[12] = biological target: DNA polymerase iota (Homo sapiens) (UniProt Q9UNA4); assay: qHTS for Inhibitors of Polymerase Iota: Confirmatory Assay for Cherry-picked Compounds (AID 720496); details: Pol iota primer extension, TAMRA/BHQ fluorescence; note: potency is the fitted concentration of half-maximal effect
How it was run: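 Extension of a quenched TAMRA-reporter/BHQ-2-template DNA substrate (50 nM) by 10 nM Pol iota after 15 min compound preincubation. Strand-displacement fluorescence (525/598 nm) was read kinetically at 0 and 10 min. Buffer-only wells served as negative control.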

[13] = biological target: DNA polymerase eta (Homo sapiens) (UniProt Q9Y253); assay: qHTS for Inhibitors of Polymerase Eta: Confirmatory Assay for Cherry-picked Compounds (AID 720502); details: Pol eta primer extension, TAMRA/BHQ fluorescence, 10 min; note: potency is the fitted concentration of half-maximal effect
How it was run: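 Compounds are preincubated 15 min at room temperature with 10 nM human Pol eta, with buffer-only wells serving as negative control. Adding 50 nM final substrate starts the reaction, and TAMRA fluorescence is read over 10 min.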

[14] = qHTS for Inhibitors of the vitamin D receptor (VDR): Hit Validation using a Texas Red Assay (AID 602201); note: potency is the fitted concentration of half-maximal effect
How it was run: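 Fluorescence polarization (Ex 595/Em 615 nm) of Texas Red (7 nM) with 1.5 uM VDR-LBD and LG19078 (final concentrations). Compounds were incubated for 2 hours at room temperature.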

[15] = biological target: Lysosomal acid glucosylceramidase (Homo sapiens) (UniProt P04062); assay: Glucocerebrosidase-p2 (AID 348; in the data active = potency below about 10 µM; note: potency is the fitted concentration of half-maximal effect); details: purified GBA, blue fluorogenic substrate, 40 min
How it was run: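 Normal human glucocerebrosidase (0.2 nM) with blue fluorogenic substrate (80 uM final) in citrate/phosphate pH 5.9 with 10mM sodium taurocholate, 0.01% tween-20; 40 min RT, NaOH/glycine stop; fluorescence Ex 365/Em 440; AC50 from a titration from 0.6 nM upwards.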

[16] = biological target: Cytochrome P450 1A2 (Homo sapiens) (UniProt P05177); assay: p450-cyp1a2 (AID 410; calls by dose curve; note: potency is the fitted concentration of half-maximal effect)
How it was run: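 O-Demethylation of luciferin 6' methyl ether by human CYP1A2 is monitored as luciferase luminescence. Substrate sits at Km (100uM); enzyme is 20nM. Values are scaled to 57 uM furafylline as maximal inhibition.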

[17] = biological target: Glucocorticoid receptor (Homo sapiens) (UniProt P04150); assay: GR-EFC Redistribution (AID 451; calls by dose curve; note: potency is the fitted concentration of half-maximal effect); details: CHO-K1 GR-EFC translocation, beta-gal luminescence, 2 h
How it was run: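 CHO-K1 cells stably expressing nuclear-localized β-gal enzyme acceptor and GR fused C-terminally to the enzyme donor fragment; ligand-driven nuclear translocation restores β-gal by complementation. Compounds titrated up to 46 uM final, 2 h at 37 °C; luminescence read.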

[18] = biological target: Mitogen-activated protein kinase 10 (Mus musculus) (UniProt Q61831); assay: JNK3 AlphaScreen Assay (AID 530; active = well fitted curve in either direction with a large enough effect, not every such curve was filed as active;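 note: kinase came from lysate of stimulated human HepG2 cells; signal reports phosphorylation of biotinylated GST-cJun 1-79 at Ser73 with 10 µM ATP; % is set by controls: 0 for no effect and ±100 for the full control effect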)
How it was run: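 Phosphorylation of biotinylated GST-cJun(1-79) at Ser73 is measured by AlphaScreen proximity luminescence. Enzyme is JNK3 in HepG2 lysates activated with interleukin-1beta and tumor necrosis factor alpha; ATP is 10 uM final.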

[19] = biological target: 3',5'-cyclic-AMP phosphodiesterase 4B (Homo sapiens) (UniProt Q07343); assay: qHTS Assay for Inhibitors of PDE-IV (AID 607; active = well fitted activation curve with a large enough effect in the main read-out, with a control signal flat, not every such curve was filed as active; note: % of control where 0% means no effect)
How it was run: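 Cell-based read-out of cAMP via a modified cyclic nucleotide-gated channel and membrane potential dye (535/590 nm) in HEK293 cells expressing PDE4 endogenously. Compounds tested up to 22.9 uM final; 100 uM RO 20-1724 reference.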

[20] = biological target: Cytochrome P450 2D6 (Homo sapiens) (UniProt P10635); assay: qHTS Assay for Inhibitors and Substrates of Cytochrome P450 2D6 (AID 891); note: potency is the fitted concentration of half-maximal effect; nearly all actives have a fitted effect of over 60% in size
How it was run: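 Luminescent read-out of luciferin formed by 5 nM human CYP2D6 demethylating 30 uM Luciferin-ME EGE (Km level) over 60 min at room temperature after NADPH regeneration addition. Data normalized to full inhibition by 1.43 uM quinidine.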

[21] = biological target: Cytochrome P450 2C19 (Homo sapiens) (UniProt P33261); assay: qHTS Assay for Inhibitors and Substrates of Cytochrome P450 2C19 (AID 899); note: potency is the fitted concentration of half-maximal effect; nearly all actives have a fitted effect of over 60% in size
How it was run: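 Human CYP2C19 (5nM) with Luciferin-H EGE at 10uM (its KM) in 50mM KPO4 was preincubated with compound for 10 min at 37C. NADPH regeneration started a 60 min 37C reaction. Luciferin was read by luminescence, normalized to 57uM ketoconazole.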

Chain of Tumor susceptibility gene 101 protein (Homo sapiens) (Q99816 whole entry, looked up, the tested form may be a part): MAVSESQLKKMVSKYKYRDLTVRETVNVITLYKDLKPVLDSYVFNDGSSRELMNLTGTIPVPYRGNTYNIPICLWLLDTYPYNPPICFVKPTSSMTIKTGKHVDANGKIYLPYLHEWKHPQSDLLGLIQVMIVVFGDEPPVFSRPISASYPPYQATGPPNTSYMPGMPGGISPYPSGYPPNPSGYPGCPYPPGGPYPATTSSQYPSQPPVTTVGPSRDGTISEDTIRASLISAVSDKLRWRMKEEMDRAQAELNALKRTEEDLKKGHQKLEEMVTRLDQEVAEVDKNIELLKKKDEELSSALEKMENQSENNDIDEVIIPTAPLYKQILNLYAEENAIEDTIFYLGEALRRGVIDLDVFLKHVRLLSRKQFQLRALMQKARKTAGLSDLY
Chain of Rap guanine nucleotide exchange factor 4 (Homo sapiens) (Q8WZA2 whole entry, looked up): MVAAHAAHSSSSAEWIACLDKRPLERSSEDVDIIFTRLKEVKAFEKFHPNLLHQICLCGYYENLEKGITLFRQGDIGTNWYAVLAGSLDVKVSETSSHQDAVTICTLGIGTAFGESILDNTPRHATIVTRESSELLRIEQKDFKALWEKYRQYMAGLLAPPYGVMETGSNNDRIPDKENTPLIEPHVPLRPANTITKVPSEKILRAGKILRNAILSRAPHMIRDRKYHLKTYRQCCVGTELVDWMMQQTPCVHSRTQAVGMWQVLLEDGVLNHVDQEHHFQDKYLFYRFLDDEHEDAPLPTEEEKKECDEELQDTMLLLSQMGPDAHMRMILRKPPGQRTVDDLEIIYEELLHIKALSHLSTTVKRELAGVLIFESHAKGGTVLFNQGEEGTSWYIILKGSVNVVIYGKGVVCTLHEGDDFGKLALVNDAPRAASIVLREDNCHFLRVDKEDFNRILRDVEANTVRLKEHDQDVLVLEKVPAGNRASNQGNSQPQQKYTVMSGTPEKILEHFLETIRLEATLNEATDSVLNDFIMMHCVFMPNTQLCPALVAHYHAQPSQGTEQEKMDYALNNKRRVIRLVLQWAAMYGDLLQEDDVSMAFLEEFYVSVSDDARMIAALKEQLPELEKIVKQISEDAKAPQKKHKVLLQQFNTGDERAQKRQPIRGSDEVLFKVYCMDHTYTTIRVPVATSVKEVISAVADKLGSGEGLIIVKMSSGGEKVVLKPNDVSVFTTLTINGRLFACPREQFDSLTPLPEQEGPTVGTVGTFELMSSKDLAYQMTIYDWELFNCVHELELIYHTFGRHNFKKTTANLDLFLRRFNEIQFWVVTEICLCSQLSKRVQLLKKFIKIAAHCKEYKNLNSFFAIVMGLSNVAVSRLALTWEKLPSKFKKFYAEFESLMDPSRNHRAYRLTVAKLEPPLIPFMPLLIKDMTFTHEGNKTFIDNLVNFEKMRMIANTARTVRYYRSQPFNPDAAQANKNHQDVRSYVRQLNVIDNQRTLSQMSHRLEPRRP
Chain of Glucocorticoid receptor (Homo sapiens) (P04150 whole entry, looked up, the tested form may be a part): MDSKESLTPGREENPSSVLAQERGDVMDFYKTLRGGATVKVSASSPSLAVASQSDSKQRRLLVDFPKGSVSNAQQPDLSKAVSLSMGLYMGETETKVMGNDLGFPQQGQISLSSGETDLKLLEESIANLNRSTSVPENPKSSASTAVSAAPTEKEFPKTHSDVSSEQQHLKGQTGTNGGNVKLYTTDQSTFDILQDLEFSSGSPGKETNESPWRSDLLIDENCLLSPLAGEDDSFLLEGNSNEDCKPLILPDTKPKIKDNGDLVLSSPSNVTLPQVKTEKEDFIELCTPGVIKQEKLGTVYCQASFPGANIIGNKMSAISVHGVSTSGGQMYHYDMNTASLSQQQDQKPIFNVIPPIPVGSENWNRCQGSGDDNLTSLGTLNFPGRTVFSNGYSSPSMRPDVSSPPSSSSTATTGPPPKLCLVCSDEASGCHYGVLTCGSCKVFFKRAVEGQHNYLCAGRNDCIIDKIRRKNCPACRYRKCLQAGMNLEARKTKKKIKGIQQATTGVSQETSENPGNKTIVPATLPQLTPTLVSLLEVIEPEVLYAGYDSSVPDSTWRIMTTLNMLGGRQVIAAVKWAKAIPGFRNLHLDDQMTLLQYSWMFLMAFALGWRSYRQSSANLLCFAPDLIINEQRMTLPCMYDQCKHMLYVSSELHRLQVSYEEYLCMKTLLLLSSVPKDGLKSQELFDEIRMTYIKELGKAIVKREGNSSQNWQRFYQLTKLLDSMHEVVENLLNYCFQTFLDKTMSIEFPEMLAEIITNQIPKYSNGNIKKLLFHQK
Chain of Rap guanine nucleotide exchange factor 3 (Homo sapiens) (O95398 whole entry, looked up): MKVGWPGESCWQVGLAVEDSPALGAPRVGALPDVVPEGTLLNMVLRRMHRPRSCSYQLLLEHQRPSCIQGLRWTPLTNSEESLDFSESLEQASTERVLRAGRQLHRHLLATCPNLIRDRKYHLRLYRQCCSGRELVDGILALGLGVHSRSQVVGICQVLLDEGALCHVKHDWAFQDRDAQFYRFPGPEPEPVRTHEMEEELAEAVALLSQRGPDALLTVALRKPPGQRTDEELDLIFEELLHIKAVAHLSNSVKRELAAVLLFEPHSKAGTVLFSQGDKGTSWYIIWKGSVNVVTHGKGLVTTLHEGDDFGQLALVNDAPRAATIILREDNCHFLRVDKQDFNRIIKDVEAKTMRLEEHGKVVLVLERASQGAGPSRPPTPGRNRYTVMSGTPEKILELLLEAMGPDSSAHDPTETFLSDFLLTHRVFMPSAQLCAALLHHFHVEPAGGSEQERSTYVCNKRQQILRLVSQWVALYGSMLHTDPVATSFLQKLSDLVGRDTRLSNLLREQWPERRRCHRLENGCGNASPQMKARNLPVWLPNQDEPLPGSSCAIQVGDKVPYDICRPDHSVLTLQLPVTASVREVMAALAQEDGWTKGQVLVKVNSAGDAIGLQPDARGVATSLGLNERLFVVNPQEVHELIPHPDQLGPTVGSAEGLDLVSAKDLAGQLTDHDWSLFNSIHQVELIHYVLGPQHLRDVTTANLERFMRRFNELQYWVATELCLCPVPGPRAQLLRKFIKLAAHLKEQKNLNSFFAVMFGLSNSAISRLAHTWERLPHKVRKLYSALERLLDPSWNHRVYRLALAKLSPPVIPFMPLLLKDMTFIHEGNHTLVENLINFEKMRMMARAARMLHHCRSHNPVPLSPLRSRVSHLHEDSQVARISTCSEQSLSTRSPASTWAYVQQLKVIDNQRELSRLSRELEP
Chain of DNA polymerase iota (Homo sapiens) (Q9UNA4 whole entry, looked up): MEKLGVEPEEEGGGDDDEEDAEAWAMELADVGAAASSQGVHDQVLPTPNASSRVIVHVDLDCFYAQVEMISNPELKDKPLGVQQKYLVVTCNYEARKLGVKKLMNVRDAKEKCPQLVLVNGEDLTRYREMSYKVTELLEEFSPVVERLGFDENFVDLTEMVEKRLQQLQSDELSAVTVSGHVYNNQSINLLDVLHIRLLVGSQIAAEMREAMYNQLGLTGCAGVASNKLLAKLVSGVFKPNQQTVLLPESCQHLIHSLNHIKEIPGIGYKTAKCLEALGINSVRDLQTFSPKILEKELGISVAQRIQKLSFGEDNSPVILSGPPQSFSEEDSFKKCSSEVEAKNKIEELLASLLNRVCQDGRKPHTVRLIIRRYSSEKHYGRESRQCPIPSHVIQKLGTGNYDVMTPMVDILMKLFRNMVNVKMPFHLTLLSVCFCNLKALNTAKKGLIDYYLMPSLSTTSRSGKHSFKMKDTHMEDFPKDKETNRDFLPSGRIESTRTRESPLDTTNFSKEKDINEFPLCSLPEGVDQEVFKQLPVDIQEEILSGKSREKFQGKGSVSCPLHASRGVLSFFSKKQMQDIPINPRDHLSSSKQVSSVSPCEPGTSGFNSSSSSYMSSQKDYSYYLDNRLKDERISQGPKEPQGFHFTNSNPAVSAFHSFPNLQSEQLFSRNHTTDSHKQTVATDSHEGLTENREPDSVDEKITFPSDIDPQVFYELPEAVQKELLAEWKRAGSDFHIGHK
Chain of DNA polymerase eta (Homo sapiens) (Q9Y253 whole entry, looked up): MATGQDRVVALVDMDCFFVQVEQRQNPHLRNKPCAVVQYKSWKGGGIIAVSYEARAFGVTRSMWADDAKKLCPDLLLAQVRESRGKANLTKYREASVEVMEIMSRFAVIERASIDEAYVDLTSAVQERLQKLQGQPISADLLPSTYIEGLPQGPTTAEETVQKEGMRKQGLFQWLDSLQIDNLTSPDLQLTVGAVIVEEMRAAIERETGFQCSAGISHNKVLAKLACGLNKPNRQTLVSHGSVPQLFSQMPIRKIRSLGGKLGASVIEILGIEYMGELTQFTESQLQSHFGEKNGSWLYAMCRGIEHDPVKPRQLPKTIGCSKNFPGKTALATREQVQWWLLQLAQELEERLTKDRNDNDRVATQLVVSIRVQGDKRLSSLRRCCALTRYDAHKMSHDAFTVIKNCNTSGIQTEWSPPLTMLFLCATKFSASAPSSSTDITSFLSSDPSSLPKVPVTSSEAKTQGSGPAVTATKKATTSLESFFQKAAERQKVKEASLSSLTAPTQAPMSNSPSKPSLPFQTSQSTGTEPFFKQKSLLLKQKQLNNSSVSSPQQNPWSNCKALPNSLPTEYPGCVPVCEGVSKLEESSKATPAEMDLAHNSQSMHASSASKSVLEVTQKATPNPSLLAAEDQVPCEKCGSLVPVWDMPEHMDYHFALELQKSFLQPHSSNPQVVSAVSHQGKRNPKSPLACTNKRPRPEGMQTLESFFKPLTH
Chain of Cytochrome P450 2D6 (Homo sapiens) (P10635 whole entry, looked up): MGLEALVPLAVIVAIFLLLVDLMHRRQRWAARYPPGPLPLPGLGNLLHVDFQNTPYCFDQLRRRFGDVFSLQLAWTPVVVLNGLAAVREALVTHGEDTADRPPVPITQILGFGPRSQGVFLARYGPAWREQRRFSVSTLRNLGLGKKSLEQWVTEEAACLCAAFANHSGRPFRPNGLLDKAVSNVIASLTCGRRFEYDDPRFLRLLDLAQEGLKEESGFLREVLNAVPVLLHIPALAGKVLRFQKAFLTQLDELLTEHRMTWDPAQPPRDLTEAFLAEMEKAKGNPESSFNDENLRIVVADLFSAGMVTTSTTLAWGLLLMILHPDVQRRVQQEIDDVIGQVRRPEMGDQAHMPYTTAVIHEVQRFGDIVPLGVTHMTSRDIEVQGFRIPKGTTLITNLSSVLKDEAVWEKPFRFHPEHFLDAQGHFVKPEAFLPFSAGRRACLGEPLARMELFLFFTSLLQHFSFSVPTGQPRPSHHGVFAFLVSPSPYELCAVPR

COCCn1c(N)c(C(=O)NCC2CCCO2)c2nc3ccccc3nc21 (configuration not stated)
inactive: activity change, negative = inhibition [1] -8.13% [at 17.2 µM] | activity change, negative = inhibition [2] 8.7% [at 17.2 µM] | outcome [3] | Potency [4] > 20.6 µM | Potency [5] | Potency [6] | Potency [7] | Potency [8] | Potency [9]

O=[N+]([O-])c1ccc(Sc2cccc[n+]2[O-])c2nonc12
inactive: Potency [6] | activation [7] 3.05% [at 17.1 µM, percent relative to cAMP agonist control] | Potency [8] | activity change, negative = inhibition [9] -8.92% [at 30.8 µM] | activation [11] 9.42% [at 30.8 µM]
active: Potency [10] 18.3 µM | Potency [5] 31.6 µM

Cc1ccc(-c2cn3nc(-c4ccccc4)c(-c4ccccc4)nc3n2)cc1
active: Potency [10] 25.9 µM
inactive: Potency [5] | Potency [6] | Potency [7] | Potency [8] | Potency [9] | Potency [11]

Cc1cc(NS(=O)(=O)c2ccc(NC(=O)COc3c(C)cc(Br)cc3C)cc2)no1
inactive: Potency [10] | Potency [5] | Potency [6] | Potency [7] | Potency [8] | Potency [9] | Potency [11]

COC(=O)c1ccc(COc2ccc(/C=C/C(=O)c3ccc(OC)c(CSCC(=O)O)c3)cc2OC)cc1
active: Potency [12] 75.2 µM | Potency [13] 60.1 µM | Potency [5] 37.9 µM
inactive: Potency [6] | Potency [7] | Potency [8] | Potency [9] | Potency [11]

Cc1ccc(C(=O)/C=C/c2cc(Br)cc(Br)c2O)o1
active: Potency [5] 26.9 µM
inactive: Potency [14] | Potency [6] | Potency [7] | Potency [8] | Potency [9] | Potency [11]

Cc1ccc(C)c2nc3sc(C(=O)N4CCCc5ccccc54)c(N)c3cc12
active: Potency [10] 20.6 µM
inactive: Potency [5] | Potency [6] | Potency [7] | Potency [8] | Potency [9]

COc1ccc(S(=O)(=O)/N=C2\C=C(NS(=O)(=O)c3ccccc3)C(=O)c3ccccc32)cc1
active: Potency [12] 67 µM | Potency [5] 8.49 µM | Potency [6] 50.1 µM | Potency [7] 100 µM | Potency [8] 10.7 µM
inactive: Potency [9] | Potency [11]

CC(C)=CCC1=C(OCC(=O)O)C(=O)c2ccccc2C1=O
active: Potency [16] 0.501 µM | Potency [20] 3.16 µM | Potency [21] 1.26 µM | Potency [5] 84.9 µM
inactive: Potency [15] > 11.4 µM | activity change, negative = inhibition [1] 18.8% | outcome [3] | Potency [4] > 46 µM | Potency [17] > 9.22 µM | activity change, negative = inhibition [18] 15.2% [at 11.4 µM] | Potency [19] | Potency [6] | Potency [7] | Potency [8] | Potency [9]

COc1ccc(N=Nc2nc3cc(Br)c(Br)cc3n2C)c(OC)c1
inactive: Potency [10] | Potency [5] | Potency [6] | activation [7] 3.19% [at 17.1 µM, percent relative to cAMP agonist control] | Potency [8] | activity change, negative = inhibition [9] 88.5% [at 30.8 µM]
active: Potency [11] 12.6 µM

O=C(N/N=C/c1ccccc1Cl)c1[nH]c2ccc(Br)cc2c1-c1ccccc1
inactive: Potency [10] | Potency [5] | Potency [6] | Potency [8] | Potency [9]
active: Potency [7] 126 µM

Cc1ccc(/C(O)=C2/C(=O)C(=O)OC2c2ccc(Cl)cc2)cc1 (configuration not stated)
active: Potency [14] 7.08 µM | Potency [5] 39.8 µM
inactive: Potency [6] | activation [7] 1.22% [at 17.1 µM, percent relative to cAMP agonist control] | Potency [8] | activity change, negative = inhibition [9] -12.7% [at 30.8 µM] | activation [11] 5.06% [at 30.8 µM]

NC1=CC(=O)C(=O)c2cccnc21
active: Potency [12] 42.3 µM | Potency [13] 26.9 µM | Potency [5] 10 µM
inactive: Potency [6] | activation [7] 3.71% [at 17.1 µM, percent relative to cAMP agonist control] | Potency [8] | activity change, negative = inhibition [9] -7.69% [at 30.8 µM] | activation [11] 11.2% [at 30.8 µM]

Cc1cccc(N2C(=O)c3cccc4c(N(C)CCO)ccc(c34)C2=O)c1
active: Potency [10] 3.66 µM | Potency [6] 89.1 µM | Potency [7] 100 µM | Potency [11] 39.8 µM
inactive: Potency [5] | Potency [8] | Potency [9]

CSC1=NSC2=NC(=O)/C(=C\c3coc4ccccc4c3=O)C(=N)N12
active: Potency [10] 5.17 µM | Potency [6] 89.1 µM | Potency [7] 100 µM | Potency [8] 16.9 µM | Potency [11] 44.7 µM
inactive: Potency [5] | Potency [9]

c1ccc(-c2cn3nc(-c4ccccc4)c(-c4ccccc4)nc3n2)cc1
inactive: Potency [10] | Potency [5] | Potency [6] | activation [7] 8.73% [at 17.1 µM, percent relative to cAMP agonist control] | Potency [8] | activity change, negative = inhibition [9] 14.3% [at 30.8 µM] | activation [11] 16.7% [at 30.8 µM]
